Compound activity: PubChem BioAssay, several laboratories
In the library only some 27% were active in any assay of this set; here they are far more common.
CYP2C19 inh: human CYP2C19 inhibition; hit rate 21% among 96,000; P33261; AID 778; inhibition, % at 5 µM; CYP2C19 Supersomes, luciferin-H EGE luminescence, 30 min;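 active = CYP2C19 inhibition above a set limit at 5 µM in the primary screen, cut at about 50% in these data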;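 also: plate controls were negative control wells for no effect and 2.5 mM tranylcypromine positive control for full effect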
Target sequence (P33261 whole entry, looked up): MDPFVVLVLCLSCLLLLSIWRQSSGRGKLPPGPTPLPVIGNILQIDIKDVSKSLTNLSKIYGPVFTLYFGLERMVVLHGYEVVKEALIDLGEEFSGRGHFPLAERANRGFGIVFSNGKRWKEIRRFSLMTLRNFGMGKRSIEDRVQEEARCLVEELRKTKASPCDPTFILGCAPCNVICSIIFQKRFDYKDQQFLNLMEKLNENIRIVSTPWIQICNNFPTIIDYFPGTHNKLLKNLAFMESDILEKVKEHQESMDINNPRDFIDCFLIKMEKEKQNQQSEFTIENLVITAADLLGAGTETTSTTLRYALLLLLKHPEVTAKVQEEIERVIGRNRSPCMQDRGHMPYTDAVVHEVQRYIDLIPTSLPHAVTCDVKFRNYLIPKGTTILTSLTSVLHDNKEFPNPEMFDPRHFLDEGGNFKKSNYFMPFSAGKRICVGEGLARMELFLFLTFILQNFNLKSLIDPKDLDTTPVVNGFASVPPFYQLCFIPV
Cav3 T inh: blocks human Cav3.2 T-type calcium channel | AID 449739 | hit rate 4% among 100,000 | B-score at 10 µM | Cav3.2-expressing cells, Fluo-4 calcium fluorescence FDSS; stronger effect = lower value | O95180;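 active = single-dose well whose peak fluorescence ratio is a statistical outlier from its plate by either plate-standardised score or position-corrected B-score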
CYP2C9 inh: human CYP2C9 inhibition. inhibition, % at 5 µM. hit rate 20% among 96,000. CYP2C9 Supersomes, luciferin-H conversion, luminescence;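 active = blocking of liver enzyme CYP2C9 beyond about 50% at 5 µM, limit read from the data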
CYP2C9 act: CYP2C9 (human) activation | recombinant CYP2C9, luciferin-H conversion, luminescence; stronger effect = higher value; factor 1 = untreated enzyme, 0 = blocked | activation factor at 5 µM | hit rate 1.4% among 96,000 | AID 1024;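 active = activation factor of 2 or more for CYP2C9 at a 5 µM dose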;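 also: 0 = sulfaphenazole-blocked wells and 1 = vehicle-only wells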
CYP2C19 act: activators of human cytochrome P450 2C19 | P33261 | recombinant CYP2C19, luciferin-H EGE luminescence; stronger effect = higher value; 0 = fully inhibited enzyme, 1 = untreated enzyme | activation factor at 5 µM | 96,000 tested, under 10 active | AID 1025;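 active = activation factor of at least 2 at 5 µM in the primary screen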;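 also: 0 = wells with 2.5 mM tranylcypromine and 1 = vehicle-only wells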
The depositor's hits bear a star; / = not tested or not shown.

SMILES | CYP2C19 inh | Cav3 T inh | CYP2C9 inh | CYP2C9 act | CYP2C19 act
Cc1ccc(N(Cc2ccc(C(=O)NC3CCCCC3)cc2)S(C)(=O)=O)cc1C | 6 | 0.8 | 8 | 0.9 | 0.9
O=C(NCC1CCCO1)C(c1cccs1)N(Cc1cccs1)C(=O)Cn1nnc(-c2cccs2)n1 (centres undefined) | / | -7.1* | / | / | /
COc1ccccc1C1CC(c2ccc(Cl)cc2)Nc2nc(N)nn21 (centres undefined) | 50* | 0.2 | 1 | 1 | 0.5
Cc1cccn2c(=O)c3cc(C#N)c(=O)n(Cc4cccnc4)c3nc12 | -12 | / | -2 | 1 | 1.1
CC1C2Cn3c(nc4ccccc43)C1N(C(C)C)O2 (centres undefined) | / | 0.034 | / | / | /
CCOC(=O)c1nnc(-c2ccccc2)nc1Sc1c(Cl)cccc1Cl | 23 | 0.0036 | 58* | 0.4 | 0.8
Cc1cc(C)cc(NC(=O)c2nccnc2C(=O)O)c1 | 18 | -0.25 | 18 | 0.8 | 0.8
COc1cc(C(=O)Oc2ccccc2/C=N/NC(=O)c2ccc(Cl)cc2Cl)cc(OC)c1OC | 43 | -3.7 | 97* | 0 | 0.6
CCOC(=O)N1CCC(=C2c3ccc(Cl)cc3CCc3cccnc32)CC1 | / | -4.7* | / | / | /
Cc1ccc(C2(C(F)(F)F)N=C3Sc4cc(C)ccc4N3C(=O)N2)cc1 (centres undefined) | 15 | / | 21 | 0.8 | 0.9
O=C(NCCCn1ccnc1)c1cccc(S(=O)(=O)N2CCCCCC2)c1 | 95* | 1.5 | 100* | 0 | 0
CN(C)c1ccc(C(=O)n2nnc3ccccc32)cc1 | -26 | -0.31 | -12 | 1.1 | 1.3
CC1CCN(c2ccccc2NC(=S)NC(=O)c2cccs2)CC1 | -14 | -6.3* | 20 | 0.8 | 1.1
Cc1ccc(CNC(=O)C2CC(c3cccc([N+](=O)[O-])c3)=NO2)o1 (centres undefined) | 11 | -0.072 | -18 | 1.2 | 0.9
O=S(=O)(c1ccccc1)c1nc(-c2ccco2)oc1N1CCOCC1 | 39 | 0.32 | 14 | 0.9 | 0.6
CSc1nc2ccccc2n1CC(=O)Nc1ccccc1 | 93* | 0.87 | 79* | 0.2 | 0.1
C=CCc1ccccc1OCC(O)CNC(C)C (centres undefined) | / | -1.1 | / | / | /
O=C1N2CCSC2=NC1(Nc1nccs1)C(F)(F)F (centres undefined) | -7 | 0.29 | -7 | 1.1 | 1.1
COc1cc(C(=O)Nc2ccncc2)cc(OC)c1OC | 98* | 0.13 | 86* | 0.1 | 0
O=C(CCCc1c[nH]c2ccccc12)N1CCCCCC1 | 98* | -1.2 | -17 | 1.2 | 0
COC(=O)C1=CN(CC2CCCO2)C=C(C(=O)OC)C1c1ccsc1 (centres undefined) | 30 | -0.86 | 52* | 0.5 | 0.7
Cc1sc2nc(SCC(=O)c3cccs3)n(Cc3ccco3)c(=O)c2c1C | 2 | -0.93 | 28 | 0.7 | 1
Cc1ccc(C)c(S(=O)(=O)NCc2ccc(C(=O)NCc3ccccn3)cc2)c1 | 89* | -0.23 | 89* | 0.1 | 0.1
NS(=O)(=O)c1ccc(NC(=O)C2COc3ccccc3O2)cc1 (centres undefined) | 14 | -0.62 | 16 | 0.8 | 0.9
CCOc1ccccc1NC(=O)C1CC2CCCC(C1)C2=O (centres undefined) | 16 | 1.2 | -93 | 1.9 | 0.8
SMILES | CYP2C19 inh | Cav3 T inh | CYP2C9 inh | CYP2C9 act | CYP2C19 act
CCCOC(=O)C1=C(C)NC2=C(C(=O)C(C(=O)OC)C(C)C2)C1c1ccc(N(CC)CC)cc1 (centres undefined) | / | -7.3* | / | / | /
NCCCCCc1nnc(SCc2ccc(Cl)cc2Cl)o1 | 61* | 2.2 | 37 | 0.6 | 0.4
CCCCCC(=O)NC(NC(=S)NC1CCS(=O)(=O)C1)C(Cl)(Cl)Cl (centres undefined) | / | 1.6 | / | / | /
Cc1ccc(NC(=O)CN2C(=O)S/C(=C\c3ccc(-c4cccc(C(=O)O)c4C)o3)C2=O)cc1 | -2 | 0.59 | 10 | 0.9 | 1
Cc1cc(C2C(C#N)=C(N)OC3=C2C(=O)CCC3)c(C)s1 (centres undefined) | 51* | 0.58 | 22 | 0.8 | 0.5
COc1ccc(C)cc1NC(=O)CN1CCN(S(=O)(=O)c2ccc(Br)cc2)CC1 | -12 | 0.41 | 19 | 0.8 | 1.1
CCOC(=O)c1cccc(NC(=O)CN(c2ccc(C)cc2)S(=O)(=O)c2c(C)n[nH]c2C)c1 | 61* | -1.2 | 82* | 0.2 | 0.4
CCOC(=O)CN1C(=O)N[C@@H](CCc2ccccc2)C(C(C)=O)=C1C | / | 0.13 | / | / | /
CCCCn1c(=O)[nH]c(=O)c2c1nc(CN1C(=O)c3ccccc3S1(=O)=O)n2CCC | 80* | 1.2 | 98* | 0 | 0.2
COc1cc(C2C(C(=O)OC(C)C)=C(C)Nc3[nH]c(=O)[nH]c(=O)c32)ccc1O (centres undefined) | 82* | 0.74 | 50 | 0.5 | 0.2
COc1cc(CNCCc2ccccc2F)ccc1OCc1ccc(Cl)nc1 | 76* | 0.65 | 33 | 0.7 | 0.2
CCc1ccc2oc(-c3cc(N)ccc3O)nc2c1 | 44 | 1.3 | 32 | 0.7 | 0.6
CCOc1ccc(-c2nnc(SCC(=O)N(CC)CC)n2N)cc1 | 4 | / | -110 | 2.1* | 1
CN(C)S(=O)(=O)Oc1cccc(C(=O)Nc2ccccc2Cl)c1 | 52* | -1.3 | 52* | 0.5 | 0.5
CCCn1c(N)c(C(=O)CSc2nnc(C3CC3)n2Cc2ccccc2)c(=O)[nH]c1=O | 0 | -0.28 | 59* | 0.4 | 1
O=C(Nc1ccccc1-c1nnc(SCc2ccccc2Cl)o1)c1ccccc1 | 5 | -3.7 | 55* | 0.4 | 0.9
COc1cccc(NC(=O)C2CCN(S(=O)(=O)c3ccc4c(c3)OCCO4)CC2)c1 | 37 | / | -45 | 1.5 | 0.6
Cc1cc(-c2[nH]nc3c2C(c2ccc(Cl)cc2)C(C#N)=C(N)O3)c(C)s1 (centres undefined) | / | -2.1 | / | / | /
CC(O)[C@H]1CN=C(N)N1CC1CCCCC1 (some centres undefined) | / | 0.078 | / | / | /
CN(CCOc1ccccc1)c1ccc(S(=O)(=O)N2CCCCC2)cn1 | 24 | -7.6* | -24 | 1.2 | 0.8
COCCCNC(=O)c1ccc(N(C)S(=O)(=O)c2ccc(OC)cc2)cc1 | 12 | -0.018 | 70* | 0.3 | 0.9
COCCn1nnnc1C(c1ccc(OC)cc1)N1CCC(C)CC1 (centres undefined) | 73* | -0.051 | 3 | 1 | 0.3
O=C(COC(=O)c1cccs1)NCCN1C(=O)CSC1=O | 63* | 0.06 | -32 | 1.3 | 0.4
CC(Oc1ccc(F)cc1)C(=O)Nc1ccc2ccccc2c1 (centres undefined) | 4 | -0.56 | 23 | 0.8 | 1
Cc1ccc(S(=O)(=O)c2c(COC(=O)c3ccccc3Cl)c(-c3ccccc3)nn2C)cc1 | 50* | -0.92 | 70* | 0.3 | 0.5
COc1ccc(-c2ccnc3nc(N4CCN(c5ccccc5)CC4)nn23)cc1 | -11 | -1.1 | 61* | 0.4 | 1.1
CSc1ccccc1C(=O)NCC1CCCO1 (centres undefined) | 3 | 0.15 | 4 | 1 | 1
Cc1cccc(COCCN2CCN(S(=O)(=O)c3ccccc3)CCC2=O)c1 | / | -0.24 | / | / | /
